Measured values: PubChem BioAssay (Tox21)
A number with no mark means an inactive call. Results filed as inconclusive are left out. A call without a number means that no potency is given here. Calls of active or inactive are those of the source. Unless noted, the call rests on the fitted dose curve; in most records, active means well fitted curve in the direction sought with a large enough effect in the repeat runs; inconclusive means weak or mixed curves; inactive means no such curve, though single readings can be large; an effect the other way counts as inactive or inconclusive.

Legend:
[1] = qHTS assay to identify small molecule agonists of the constitutive androstane receptor (CAR) signaling pathway - cell viability counter screen (AID 1224836); further: nearly all actives have a fitted effect of over 45% in size
Procedure, shortened: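 23 h treatment, 37 C, 5% CO2. Cell line: HepG2 stably expressing hCAR with a CYP2B6-2.2kb construct. Co-treatment: PK11195, 0.75 uM final. Read-out: CellTiter-Fluor fluorescence intensity.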

[2] = qHTS assay to identify small molecule antagonists of the constitutive androstane receptor (CAR) signaling pathway - cell viability counter screen (AID 1224837); further: nearly all actives have a fitted effect of over 45% in size
Procedure, shortened: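 HepG2 cells stably expressing hCAR and a CYP2B6-2.2kb reporter were plated and pre-incubated 4 hr at 37 C/5% CO2, then given compounds at 15 concentrations plus 50 nM CITCO (final). After 23 hr, viability was read by CellTiter-Fluor fluorescence.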

[3] = target: Nuclear receptor subfamily 1 group I member 3 (Homo sapiens) (UniProt Q14994); test: qHTS assay to identify small molecule antagonists of the constitutive androstane receptor (CAR) signaling pathway (AID 1224838); further: nearly all actives have a fitted effect of over 40% in size; further: potency means the concentration at half of the fitted maximal effect
Sequence of Nuclear receptor subfamily 1 group I member 3 (Homo sapiens) (Q14994 whole entry, looked up): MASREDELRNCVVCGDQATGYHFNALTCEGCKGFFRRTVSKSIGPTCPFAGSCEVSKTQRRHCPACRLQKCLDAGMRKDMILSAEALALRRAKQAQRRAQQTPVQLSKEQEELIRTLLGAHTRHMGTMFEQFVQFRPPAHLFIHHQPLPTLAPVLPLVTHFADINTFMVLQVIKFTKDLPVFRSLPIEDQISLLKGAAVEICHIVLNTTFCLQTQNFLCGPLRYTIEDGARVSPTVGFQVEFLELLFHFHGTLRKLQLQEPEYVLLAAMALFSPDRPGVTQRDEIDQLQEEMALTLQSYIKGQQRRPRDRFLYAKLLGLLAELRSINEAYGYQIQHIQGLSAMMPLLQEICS
Procedure, shortened: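 HepG2 cells stably co-transfected with hCAR and a CYP2B6-2.2kb luciferase reporter were seeded 4 h before compound addition at 15 concentrations. Cells were stimulated with 50 nM CITCO (final) for 24 h at 37 C; luciferase luminescence was then read.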

[4] = qHTS assay to identify small molecule agonists of the estrogen related receptor signaling pathway with the pleiotropic PPARgamma coactivator (PGC) from Tox21 10K library (AID 1224842); further: nearly all actives have a fitted effect of over 15% in size
Procedure, shortened: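 Luminescence from One-Glo (30 min, room temperature) measured after PGC/ERR cells had 18 h at 37 C with pinned compound (23 nL in DMSO). Cells had been seeded at 2,000 per well and pre-incubated 6 h.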

[5] = target: Thyrotropin receptor (Homo sapiens) (UniProt P16473); test: qHTS assay to identify small molecule agonists of the thyroid stimulating hormone receptor (TSHR) signaling pathway (AID 1224843; calls by dose curve; further: nearly all actives have a fitted effect of over 45% in size; further: potency means the concentration at half of the fitted maximal effect)
Sequence of Thyrotropin receptor (Homo sapiens) (P16473 whole entry, looked up): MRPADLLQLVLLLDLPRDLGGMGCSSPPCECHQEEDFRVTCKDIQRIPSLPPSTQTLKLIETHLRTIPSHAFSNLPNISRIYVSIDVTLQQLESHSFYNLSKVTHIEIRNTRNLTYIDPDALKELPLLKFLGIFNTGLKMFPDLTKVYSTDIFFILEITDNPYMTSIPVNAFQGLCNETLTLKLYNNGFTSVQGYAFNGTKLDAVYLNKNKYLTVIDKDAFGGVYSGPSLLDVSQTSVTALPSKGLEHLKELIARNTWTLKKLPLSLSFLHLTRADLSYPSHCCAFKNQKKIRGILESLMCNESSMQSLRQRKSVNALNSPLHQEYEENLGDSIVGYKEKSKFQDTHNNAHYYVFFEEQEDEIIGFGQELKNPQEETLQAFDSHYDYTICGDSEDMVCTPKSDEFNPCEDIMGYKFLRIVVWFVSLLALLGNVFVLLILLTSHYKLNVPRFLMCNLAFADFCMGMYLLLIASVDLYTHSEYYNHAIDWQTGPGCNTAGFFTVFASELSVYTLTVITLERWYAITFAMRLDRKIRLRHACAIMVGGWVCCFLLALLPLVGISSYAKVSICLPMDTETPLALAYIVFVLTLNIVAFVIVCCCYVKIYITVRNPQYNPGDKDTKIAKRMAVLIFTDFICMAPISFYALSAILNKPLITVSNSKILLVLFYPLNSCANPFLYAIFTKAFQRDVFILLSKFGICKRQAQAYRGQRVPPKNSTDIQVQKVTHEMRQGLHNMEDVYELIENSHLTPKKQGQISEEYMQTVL
Procedure, shortened: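 Screening of the Tox21 10K collection used HEK293 cells engineered with TSHR at 800 cells per well. After a 30-min room-temperature compound exposure, HTRF cAMP reagents were added and fluorescence recorded 1 h later.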

[6] = qHTS assay to identify small molecule agonists of the hypoxia (HIF-1) signaling pathway - cell viability counter screen (AID 1224844; calls by dose curve; further: nearly all actives have a fitted effect of over 50% in size)
Procedure, shortened: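 HRE-bla ME-180 cells in medium with 0.5% dialyzed FBS were preincubated 5 hrs at 37C, exposed to compounds for 17 hrs, then viability was read as CellTiter-Glo luminescence after 30 min at room temperature, in the reporter wells.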

[7] = qHTS assay to identify small molecule agonists of the hypoxia (HIF-1) signaling pathway (AID 1224846; active means well fitted activation curve with a large enough effect in the signal ratio in the repeat runs, not every such curve was filed as active; the % refers to the signal ratio)
Procedure, shortened: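 HRE-bla ME-180 cells (beta-lactamase reporter under hypoxia response element) were plated at 2,000 cells/well in medium with 0.5% dialyzed FBS, rested 5 hrs, then given compounds in DMSO for 17 hrs at 37C, 5% CO2. Reporter induction was read with CCF4-AM FRET substrate.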

[8] = qHTS assay to identify small molecule agonists of H2AX - cell viability counter screen (AID 1224847; calls by dose curve; further: nearly all actives have a fitted effect of over 30% in size; further: potency means the concentration at half of the fitted maximal effect)
Procedure, shortened: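 Compounds tested at 15 concentrations were incubated 3 hr at 37C with wild-type CHO-K1 cells; cellular ATP-based luminescence (CellTiter-Glo) indicated viability.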

[9] = qHTS assay to identify small molecule antagonists of the estrogen related receptor (ERR) signaling pathway from Tox21 library (AID 1224848); further: potency means the concentration at half of the fitted maximal effect; nearly all actives have a fitted effect of over 50% in size
Procedure, shortened: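 Antagonist-mode screen of the Tox21 10K library in an NTP-provided ERR reporter cell line; 18 h compound exposure at 37 C, luminescence measured with ONE-Glo.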

[10] = qHTS assay to identify small molecule agonists of the estrogen related receptor (ERR) signaling pathway from Tox21 library (AID 1224849; calls by dose curve; further: nearly all actives have a fitted effect of over 15% in size); settings: ERR reporter cell line, ONE-Glo luciferase, 18 h; at 92.4 µM (top of the series) unless noted
Procedure, shortened: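 ERR reporter cell line (NTP) seeded, rested 6 h at 37 C/5% CO2, then pinned with Tox21 compounds in DMSO. After 18 h at 37 C, ONE-Glo luciferase luminescence was read following 30 min at room temperature.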

[11] = qHTS RealTime-Glo MT Cell Viability Assay in HepG2 cells - 24 hour (AID 1224867); further: nearly all actives have a fitted effect of over 50% in size
Procedure, shortened: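 HepG2 cells were seeded at 600 cells/well together with NanoLuc luciferase and a cell-permeant prosubstrate, preincubated 5 h at 37 C/5% CO2, then pin-dosed with compounds in DMSO. Nonlytic luminescence from viable cells was read at each time point.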

[12] = A CellTox Green Cytotoxicity Assay to monitor cytotoxicity in HEK293 cells - 0 hour (AID 1224869); further: nearly all actives have a fitted effect of over 50% in size
Procedure, shortened: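 HEK293 cells premixed with CellTox Green dye were seeded at 600 cells/well and left 5 h at 37 C/5% CO2 before pin transfer of 23 nL compound in DMSO. Fluorescence from dye bound to dead-cell DNA was read during 40 h treatment.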

[13] = qHTS RealTime-Glo MT Cell Viability Assay in HepG2 cells - 40 hour (AID 1224870); further: nearly all actives have a fitted effect of over 50% in size
Procedure, shortened: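 Real-time viability: cells seeded at 600 per well together with NanoLuc and cell-permeant prosubstrate, compounds added after 5 h incubation. Luminescence tracked at 0, 8, 16, 24, 32 and 40 h of exposure.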

[14] = target: Luciferin 4-monooxygenase (Photinus pyralis) (UniProt P08659); test: qHTS assay to identify small molecule inhibitors of firefly luciferase (AID 1224835); further: nearly all actives have a fitted effect of over 25% in size; further: potency means the concentration at half of the fitted maximal effect
Sequence of Luciferin 4-monooxygenase (Photinus pyralis) (P08659 whole entry, looked up): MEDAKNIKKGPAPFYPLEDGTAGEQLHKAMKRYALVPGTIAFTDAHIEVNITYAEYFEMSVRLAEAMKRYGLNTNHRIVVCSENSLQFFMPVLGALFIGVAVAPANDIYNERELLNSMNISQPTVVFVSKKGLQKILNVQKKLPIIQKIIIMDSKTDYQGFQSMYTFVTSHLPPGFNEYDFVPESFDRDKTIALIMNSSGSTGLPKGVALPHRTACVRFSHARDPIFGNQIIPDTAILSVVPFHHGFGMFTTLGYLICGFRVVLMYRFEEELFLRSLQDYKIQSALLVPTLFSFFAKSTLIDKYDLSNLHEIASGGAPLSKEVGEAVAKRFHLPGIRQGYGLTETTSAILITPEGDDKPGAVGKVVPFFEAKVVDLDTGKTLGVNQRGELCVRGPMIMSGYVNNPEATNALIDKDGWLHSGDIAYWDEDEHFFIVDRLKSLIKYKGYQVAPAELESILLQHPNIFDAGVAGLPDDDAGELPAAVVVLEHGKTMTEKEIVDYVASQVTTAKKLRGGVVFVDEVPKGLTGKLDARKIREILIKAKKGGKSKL
Procedure, shortened: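 Inhibition of purified Photinus luciferase is measured by luminescence. Substrate levels (D-luciferin, ATP) sit at their KM values. Each compound is tested in a concentration series.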

[15] = target: Nuclear receptor subfamily 1 group I member 3 (Homo sapiens) (UniProt Q14994); test: qHTS assay to identify small molecule agonists of the constitutive androstane receptor (CAR) signaling pathway (AID 1224839); further: nearly all actives have a fitted effect of over 15% in size; further: potency means the concentration at half of the fitted maximal effect;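 on activation: HepG2 cells stably carrying human CAR and a CYP2B6 luciferase reporter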
Procedure, shortened: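 Compounds tested at 15 concentrations on HepG2 cells stably harbouring hCAR and CYP2B6-2.2kb reporter constructs, co-treated with PK11195 (0.75 uM final), 24 h at 37 C; luminescent reporter signal quantified.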

[16] = qHTS RealTime-Glo MT Cell Viability Assay in HEK293 cells - 32 hour (AID 1224868); further: nearly all actives have a fitted effect of over 50% in size; further: potency means the concentration at half of the fitted maximal effect
Procedure, shortened: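 HEK293 cells were seeded at 600 cells/well together with NanoLuc luciferase and cell-permeant prosubstrate, preincubated 5 h at 37 C/5% CO2, then given compound in DMSO by pintool. Luminescence from viable-cell prosubstrate reduction was read repeatedly over 40 h.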

[17] = qHTS assay to identify small molecule antagonists of the estrogen related receptor signaling pathway with the pleiotropic PPARgamma coactivator (PGC) from Tox21 10K library - cell viability counter screen (AID 1224840; active means well fitted cell-killing curve with a large enough effect in the repeat runs, not every such curve was filed as active; further: nearly all actives have a fitted effect of over 40% in size)
Procedure, shortened: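 PGC/ERR cells were seeded at 2,000 cells/well and left 6 hours at 37 C/5% CO2 before pin-tool addition of compounds in DMSO. After 17.5 hours at 37 C, CellTiter-Fluor was added and fluorescence read 30 minutes later.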

[18] = qHTS assay to identify small molecule agonists of H2AX (AID 1224845; active means well fitted activation curve with a large enough effect in the signal ratio in the repeat runs, not every such curve was filed as active; the % refers to the signal ratio)
Procedure, shortened: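 Phospho-H2AX Ser139 measured by HTRF (ex 320 nm; em 665 and 620 nm) after 24 hr antibody incubation. Compounds, 15 concentrations, 0.76% DMSO, were applied to CHO-K1 cells for 3hr at 37C before lysis.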

[19] = qHTS assay to identify small molecule antagonists of the estrogen related receptor signaling pathway with the pleiotropic PPARgamma coactivator (PGC) from Tox21 10K library (AID 1224841; call rule not given here; further: potency means the concentration at half of the fitted maximal effect)
Procedure, shortened: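 PGC/ERR reporter cells were seeded at 2,000 cells/well and held 6 hours at 37 C/5% CO2 before pin-tool addition of compounds in DMSO. After 18 hours at 37 C, One-Glo was added and luminescence read after 30 minutes at room temperature.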

SMILES	Potency [1]	Potency [2]	Potency [3]	Potency [4]	Potency [5]	Potency [6]	outcome [7]	Potency [8]	Potency [9]	activity change, positive = activation [10]	Potency [11]	Potency [12]	Potency [13]	Potency [14]	Potency [15]	Potency [16]	Potency [17]	Potency [18]	Potency [19]
CC[C@H]1C[C@H]2[C@@H]3CCC4=CC(=O)CC[C@@H]4[C@H]3CC[C@]2(C)[C@H]1O	inactive	inactive	inactive	inactive	inactive	inactive	inactive	inactive	29.8 µM (active)	-38.2% [at 42.5 µM]	inactive	inactive	inactive						
COc1nn(CSP(=S)(OC)OC)c(=O)s1		inactive	inactive				inactive				inactive	inactive	inactive	35.6 µM (active)	54.5 µM (active)	inactive			
CCC(COC(=O)c1cc(OC)c(OC)c(OC)c1)(c1ccccc1)N(C)C (centres undefined)	inactive	inactive				inactive					inactive	inactive	inactive						
O=C(OC1CCCCC1)c1ccccc1C(=O)OC1CCCCC1	inactive	inactive	inactive				inactive	106 µM (active)			inactive	inactive	inactive	inactive		inactive	inactive	inactive	
Clc1ccc(C(OCCN2CCCCC2)c2ccccc2)cc1 (centres undefined)	inactive	inactive	inactive	inactive	inactive		inactive	inactive		-17.2% [at 42.5 µM]		inactive	inactive		inactive		inactive	inactive	inactive
CN1C[C@H](CNC(=O)OCc2ccccc2)C[C@@H]2c3cccc4c3c(cn4C)C[C@H]21		inactive	inactive		inactive	inactive		inactive				inactive				21.3 µM (active)	inactive	inactive	
COC(=O)C(C)N(C(=O)Cc1ccccc1)c1c(C)cccc1C (centres undefined)	inactive	inactive	inactive		27.3 µM (active)	inactive	inactive	inactive	30.6 µM (active)	-38.3%	inactive	inactive	inactive	inactive	9.69 µM (active)		inactive	inactive	
CCCN(CCC)c1c([N+](=O)[O-])cc(S(C)(=O)=O)cc1[N+](=O)[O-]	inactive	inactive					inactive	inactive		-24.5%	inactive	inactive	inactive	inactive		13.8 µM (active)	inactive	inactive	
CCCCc1c(C)nc(NCC)nc1OS(=O)(=O)N(C)C	inactive			inactive	inactive	inactive	inactive		30.6 µM (active)	-48.3%	inactive	inactive				11 µM (active)		inactive	48.6 µM (active)
CC1(C)CCC(Cc2ccc(Cl)cc2)C1(O)Cn1cncn1 (centres undefined)	inactive	inactive		inactive			inactive	101 µM (active)	30.6 µM (active)	-53.4%	inactive	inactive	inactive	inactive	inactive	24.5 µM (active)		inactive	38.6 µM (active)
O=C1CN=C(c2ccccc2)c2cc(Cl)ccc2N1CC1CC1	inactive	inactive	inactive	inactive			inactive	94.2 µM (active)		-41.3%		inactive	inactive	inactive			inactive	inactive	25.5 µM (active)
Nc1ccc([N+](=O)[O-])cc1[N+](=O)[O-]					inactive	inactive	inactive				inactive	inactive	inactive	inactive				inactive	
N#Cc1cc(I)c(O)c(I)c1			61.1 µM (active)		inactive	inactive	inactive	28.4 µM (active)	24.3 µM (active)	-66.8%	inactive	inactive	inactive		inactive			inactive	30.6 µM (active)
CCOP(=O)(OCC)O/C(=C/Cl)c1ccc(Cl)cc1Cl			inactive	inactive		inactive	inactive		6.86 µM (active)	-61.6%		inactive	inactive	inactive	27.3 µM (active)	21.9 µM (active)		inactive	2.73 µM (active)
COP(=O)(OC)O/C(=C/Cl)c1cc(Cl)c(Cl)cc1Cl	inactive	inactive		inactive						-67.5%	inactive	inactive	inactive					inactive	8.13 µM (active)
